From PubChem BioAssay
Activity calls are given as the source filed them.

Tests used:
[1] = A549 cell viability effects, profiling panel, calcein-AM fluorescence, 48 h, basal (AID 1162); conditions: higher = more signal
[2] = adipocyte viability effects, profiling panel, cell-based, 3T3-L1 adipocytes, calcein-AM fluorescence, 48 h, basal (AID 1163); conditions: 3T3-L1 adipocytes viability, higher = more signal
[3] = HepG2 cell viability effects, profiling panel, calcein-AM fluorescence, 48 h, basal (AID 1164); conditions: higher = more signal
[4] = MM1S cell viability effects, profiling panel, calcein-AM fluorescence, 48 h, basal (AID 1165); conditions: higher = more signal;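 further: viability of MM1S multiple myeloma cells under basal unstimulated conditions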
[5] = basal RPMI8226 viability, no added stimulus, profiling panel, cell-based, calcein-AM fluorescence, 48 h, PK04 Diversity Set (AID 1166); conditions: RPMI8226 myeloma viability, higher = more signal;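 further: cells grown under basal conditions without added stimulus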
[6] = basal HepG2 mitochondrial membrane potential changes, profiling panel, cell-based, JC-1 fluorescence, 24 h, 100 nL compound (AID 1167); conditions: higher = more signal
[7] = basal 3T3-L1 adipocyte mitochondrial potential changes, profiling panel, cell-based, JC-1 fluorescence, 3T3-L1 adipocytes, 24 h, 100 nL compound (AID 1168); conditions: JC-1 mitochondrial fluorescence, higher = more signal, called active from +8 up or from −8 down
[8] = basal RPMI8226 mitochondrial membrane potential changes, profiling panel, cell-based, JC-1 fluorescence, 24 h, 100 nL compound (AID 1169); conditions: RPMI8226 myeloma, JC-1 mitochondrial potential fluorescence, higher = more signal
[9] = basal MM1S mitochondrial membrane potential changes, profiling panel, cell-based, JC-1 fluorescence, 24 h, 100 nL compound (AID 1170); conditions: higher = more signal
[10] = A549 lung cancer cell viability effects, profiling panel, resazurin fluorescence, 24 h, PK04 Diversity Set (AID 1171); conditions: higher = more signal, called active from +8 up or from −8 down
Further: test concentration not given here.

Row | SMILES | z-score [1] | z-score [2] | z-score [3] | z-score [4] | z-score [5] | z-score [6] | z-score [7] | z-score [8] | z-score [9] | z-score [10]
1 | COc1ccc([Si](C)(C)[C@H]2[C@H](CC(=O)N3CCC[C@H]3CO)O[C@@]3(C(=O)N(C)c4ccccc43)[C@@H]2C)cc1 | 0.183 | -0.522 | 0.233 | 0.0008 | 0.143 | -1.03 | -0.223 (inactive) | 0.812 | -0.265 | -0.394 (inactive)
2 | C=CC[C@]1(C(=O)NCC(O)CO)N=C(c2ccc(OCCCO)cc2)O[C@H]1c1ccccc1CN=[N+]=[N-] (stereo not given in full) | 0.444 | -0.0459 | 1.31 | -0.22 | -0.365 | 1.28 | -0.451 (inactive) | -0.427 | -0.825 | -0.389 (inactive)
3 | O=C(O)C1=CC[C@H]2C(=O)N(c3ccccc3)C(=O)[C@@H]12 | -1.05 | -0.261 | -0.625 | -0.911 | -0.222 | -0.915 | -0.162 (inactive) | 0.364 | -1.46 | 0.64 (inactive)
4 | C=CCOC(=O)[C@H]1[C@@H]2C(=O)O[C@@H](c3ccccc3)[C@@H](c3ccccc3)N2[C@@H](c2ccc(OCCOC(=O)[C@H]3C[C@H]4C(=O)NCC(=O)N4[C@H]3c3ccc(O)cc3)cc2)[C@]12C(=O)Nc1ccccc12 | -0.759 | 0.645 | -1.05 | 0.117 | -0.259 | -1.42 | 0.962 (inactive) | -0.356 | -0.821 | 0.729 (inactive)
5 | C=CC[C@H](OC(=O)Nc1ccc(SC)cc1)c1ccc(O)c(F)c1 | -1.24 | -0.152 | -1.82 | -1.59 | -1.64 | -3.17 | 2.25 (inactive) | -0.325 | -0.716 | -1.01 (inactive)
6 | C=C(C(=O)CC[C@@H](OC(=O)c1ccccc1-c1ccccc1C(=O)O)c1ccc(CO)o1)C(C)C | -0.656 | 0.231 | 0.473 | -1.33 | -0.951 | -1.54 | -0.747 (inactive) | -0.479 | -0.0298 | -0.359 (inactive)
7 | CCCC[C@@H](O)C1=C(C)Cn2c(=O)n(-c3ccccc3)c(=O)n2[C@H]1CO | 1.38 | 0.345 | 0.108 | 0.548 | 0.617 | 0.372 | 0.276 (inactive) | -0.347 | -0.804 | -1.16 (inactive)
8 | [N-]=[N+]=Nc1ccccc1C[C@]1(C(N)=O)COC(c2ccc(OCCCO)cc2)=N1 | -0.193 | 0.936 | 0.0027 | -0.286 | -0.334 | 0.253 | -0.298 (inactive) | -0.964 | -0.942 | 0.246 (inactive)
9 | COc1cccc(C)c1NC(=O)O[C@H]1[C@H](OC(=O)Nc2ccc3c(c2)OCO3)[C@H](OC(=O)Nc2ccc3c(c2)OCO3)[C@@H](OC)O[C@@H]1CO | -0.934 | 0.372 | -0.997 | -1.62 | -1.82 | -0.514 | 0.308 (inactive) | -0.136 | -0.724 | -0.654 (inactive)
10 | O=C1OCC=C[C@H]2OC34C=CCN(Cn5nnc6ccccc65)C(=O)[C@H]3N(CCO)C(=O)[C@@H]4[C@@H]12 (stereo not given in full) | 0.0757 | -0.529 | 0.344 | 0.897 | 0.209 | -1.15 | 0.765 (inactive) | -0.462 | -0.187 | -0.822 (inactive)
11 | Cc1ccc(S[C@]2(C(=O)NC(C)C)CC(=O)N(Cc3ccccc3)[C@@H]2c2ccc(CO)cc2I)cc1 | 0.15 | 0.547 | 1 | -2.02 | -1.69 | 0.744 | 0.98 (inactive) | -0.25 | -1.23 | -1.13 (inactive)
12 | CN(C)CCCCNC(=O)[C@H]1C[C@H]2C(=O)N[C@@H](CCCCN(C)C)C(=O)N2[C@H]1c1ccc(O)cc1 | 0.897 | 0.613 | 0.218 | 0.428 | 1.26 | 0.754 | 0.903 (inactive) | -0.623 | -0.379 | 1.2 (inactive)
13 | C=CCN1C(=O)[C@@]2(O[C@@H](CCO)[C@H]([Si](C)(C)c3ccc(OC)cc3)[C@H]2C)c2cc(N3CCCCC3=O)ccc21 | -0.816 | 0.146 | -4.51 | -2.69 | -4.05 | -1.44 | -0.0545 (inactive) | -1.01 | -1.75 | -2.04 (inactive)
14 | CCCCCCc1nc(-c2ccc(OC)nc2)c(C)c2c1[Si](C(C)C)(C(C)C)OC2 | -0.405 | 1.26 | 0.002 | -2.26 | -2.79 | 0.103 | 0.251 (inactive) | -0.641 | 0.498 | 0.863 (inactive)
15 | COc1ccc([Si](C)(C)[C@@H]2[C@@H](CC(=O)N3CCC[C@H]3CO)O[C@]3(C(=O)N(Cc4cccc(N5C(=O)c6cccc7cccc5c67)c4)c4ccccc43)[C@H]2C)cc1 | -1.07 | 1.29 | -3.23 | -2.44 | -4.33 | -0.907 | 0.522 (inactive) | -1.05 | -1.01 | -1.53 (inactive)
16 | O=C1O[C@H](c2ccccc2)[C@H](c2ccccc2)N2[C@H]1[C@@H](C(=O)Nc1nc3ccccc3s1)[C@]1(C(=O)Nc3ccccc31)[C@H]2c1ccccc1OCCO | -1.59 | 0.842 | -1.97 | -1.61 | -3.67 | -2.27 | 4.1 (inactive) | -1.16 | -1.37 | -2.35 (inactive)
17 | CCCCC(=C=CC[C@@H](O)c1ccc(OCCO)cc1)CCO | 1.39 | -0.0802 | 0.016 | -0.64 | 0.796 | 0.0677 | -0.214 (inactive) | -0.0377 | 1.03 | 1.46 (inactive)
18 | O=C1c2ccccc2[C@](Cc2ccccc2I)(C(=O)NCCN2CCOCC2)[C@H](c2ccc(CO)cc2)N1Cc1ccccc1C(F)(F)F | 0.368 | 0.469 | -0.103 | -1.98 | -2.7 | 1.5 | 0.0392 (inactive) | -0.876 | -0.601 | -0.577 (inactive)
19 | O=C1C2C=CC(C(O)C3CC=CCC3)N(Nc3ccc([N+](=O)[O-])cc3)C2C(=O)N1c1ccccc1 (stereo not given) | -0.562 | 0.243 | -1.55 | 0.25 | -0.738 | -1.02 | -1.43 (inactive) | -0.374 | 0.000383 | -0.383 (inactive)
20 | COc1ccc(CCNC(=O)[C@@]2(c3ccc([N+](=O)[O-])cc3)CC(=O)N(C3CCCCC3)[C@@H]2c2ccc(CO)cc2I)cc1 | 0.507 | 0.969 | -0.348 | -2.41 | -2.58 | 1.31 | 0.72 (inactive) | -0.293 | 0.379 | -1.11 (inactive)
21 | CCOC(=O)C1=CCC(c2ccncc2)N(S(=O)(=O)c2ccc(C)cc2)C1 (stereo not given) | -1.72 | -0.784 | -1.37 | -2.28 | -1.31 | -1.41 | 0.561 (inactive) | 0.115 | -1.61 | -0.44 (inactive)
22 | COc1ccc(CCNC(=O)[C@@H]2c3ccccc3C(=O)N(Cc3cc(F)cc(C(F)(F)F)c3)[C@H]2c2ccc(CO)cc2)cc1 | 2.41 | 1.33 | 0.492 | -0.696 | 0.36 | 1.98 | 0.17 (inactive) | -0.455 | 0.558 | 1.3 (inactive)
23 | COC(=O)C1(CC(C)C)C=C2C(=C(C)C(=O)C2C)CN1 (stereo not given) | -1.23 | -0.291 | -1.14 | -0.945 | -1.77 | -1.04 | -1.83 (inactive) | 0.147 | -0.92 | -0.726 (inactive)
24 | CCOC(=O)C[C@H]1[C@H](OC(=O)Cc2ccc3c(c2)OCO3)[C@@H](NC(=O)CC(C)C)c2cc(OCCCO)ccc2N1C(=O)c1ccc2ccccc2n1 | 0.415 | 1.37 | -0.236 | 0.383 | -0.577 | 0.218 | 0.0499 (inactive) | 0.01 | -0.659 | 0.194 (inactive)
25 | N#Cc1ccc(NN2C(C(O)c3ccc(B(O)O)cc3)C=CC3CN(c4ccccc4)C(=O)C32)cc1 (stereo not given) | 0.222 | -0.463 | -0.35 | -0.104 | -1.29 | -2.14 | -0.643 (inactive) | -0.0762 | -0.696 | 0.238 (inactive)
26 | COc1ccc([Si](C)(C)[C@H]2[C@H](CC(=O)N(CCO)Cc3ccccc3)O[C@@]3(C(=O)N(Cc4cccc(N5CCCCC5=O)c4)c4ccccc43)[C@@H]2C)cc1 | -0.166 | 1.19 | -1.16 | -0.391 | -4.18 | 0.553 | 1.65 (inactive) | -0.981 | -1.61 | -1.91 (inactive)
27 | CCOC(=O)C1=C[C@@H](C(C)(C)C)N(S(=O)(=O)c2ccc(C)cc2)[C@H]1c1ccc(OC)cc1 | 0.279 | -0.276 | -0.778 | -1.04 | -1.23 | 4.09 | -0.305 (inactive) | -0.589 | -0.676 | 2.62 (inactive)
28 | [N-]=[N+]=NCc1ccccc1[C@H]1OC(c2ccc(OCCCO)cc2)=N[C@@]1(Cc1ccccc1N=[N+]=[N-])C(N)=O | -0.0372 | -0.117 | -0.18 | -1.84 | -1.76 | -0.255 | 0.199 (inactive) | -1.06 | -0.928 | 0.85 (inactive)
29 | COCCOC(=O)N1C(=O)[C@@]2(c3cc(C#CC4=CCCCC4)ccc31)[C@H](C(=O)N1CCCCCCC1)[C@H]1C(=O)O[C@H](c3ccccc3)[C@H](c3ccccc3)N1[C@@H]2c1ccccc1OCCO | -0.314 | 0.922 | -0.107 | -0.99 | -0.813 | 0.0436 | 0.992 (inactive) | -0.966 | -0.982 | 0.356 (inactive)
